Experimental data from PubChem BioAssay (NCI).
Compounds without any hit were thinned out: in the full panel of roughly 83,000, 20% have a hit.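 Single-concentration screen, 48 h exposure, 96-well plates. Endpoint: percent growth. Below 10 = active.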 Unmarked numbers belong to inactive results. Calls of active or inactive are those of the source.

test system: NCI-H460 lung; experiment: NCI-60 one-dose screen, 48 h (100 = growth as untreated, 0 = no growth, -100 = all killed); conditions: 10 µM
Protocol: Growth inhibition of the NCI-H460 human Non-Small Cell Lung tumor cell line is measured as a screen for anti-cancer activity. Cells are grown in 96 well plates and exposed to the test compound for 48 hours. Compounds are tested at a single concentration, which is 10^-5 M for most compounds. The reported endpoint is percent growth (GI% or GIPRCNT), where numbers from 0 - 100% represent growth inhibition, and numbers from -100% - 0 represent cell death. For example, a value of 40 represents 60% growth inhibition. A value of 0 means no net growth occurred over the course of the experiment. A value of -40 indicates 40% of cells at the beginning of the experiment died by the end of the experiment. A value of -100 means all cells are dead at the end of the experiment.
NCI-60 Human Tumor Cell Lines Screen was performed using the standard one-dose NCI protocol, which is described in more detail at https://dtp.cancer.gov/discovery_development/nci-60/default.htm.
Compounds with GIPRCNT values below 10 were considered active. Activity score was based on GIPRCNT using the following formula: […]
Score is 0 for GIPRCNT values of 100 or above, 50 for GIPRCNT values of 0, and 100 for GIPRCNT values of -100.

Row | Compound | growth
1 | Cc1ccc2c3c(cccc13)-c1ccccc1C2=O | 96.2%
2 | CC(C)OCc1cc(CN2CCN(c3cccc(Cl)c3)CC2)c(O)c2ncccc12 | 0.361% (active)
3 | N#C/C(=C/c1cc([N+](=O)[O-])ccc1Cl)C(N)=O | 110%
4 | FC(F)(F)c1ccc(-c2cnc(Br)nc2NC2CCCCCC2)cc1 | 28.6%
5 | FC(F)(F)c1ccc(-c2cnc(Cl)nc2NCc2cc(C(F)(F)F)cc(C(F)(F)F)c2)cc1 | 3.48% (active)
6 | C[C@]12CC[C@H]3[C@@H](CCC4=CC(=O)CC[C@@]43C)[C@@H]1CC[C@@H]2c1csc(N)n1 | 42.4%
7 | CCCCn1c(=O)[nH]c2c(c1=O)C(c1ccc(Cl)cc1)c1c([nH]c(=O)n(CCCC)c1=O)N2 | 106%
8 | COc1ccc(/C=C(\c2cc(OC)c(OC)c(OC)c2)c2nnc(-c3cccs3)o2)cc1 | 72.7%
9 | CCOC(=O)c1c(Cl)c2c(n1Cc1cccc(OC)c1)-c1oncc1CC2 | 9.8% (active)
10 | CCOC(=O)Nc1ccc2c(c1)C(=O)N(CCOC)c1ccccc1O2 | 23%
11 | Cc1cc(C)c2c(Nc3ncnc4c3sc3nc(C)cc(C)c34)n[nH]c2n1 | 104%
12 | COc1ccc(-c2ccc(-c3ccc(C(=N)N)c(F)c3)s2)cc1 | -84.2% (active)
13 | C=CCn1ccc(=O)nc1SC | 104%
14 | O=C(O)CN1C(=O)C=CC1=O | 107%
15 | CCNC(=S)NN | 95.6%
16 | C[N+]1=C(/C=C/c2ccc(I)cc2)C(C)(C)c2ccccc21 | 103%
17 | Cc1ccc(/C(CS(=O)(=O)c2ccc(C)cc2)=N\O)cc1 | 106%
18 | CCCCCCCCCCCCCCCCCBr | 106%
19 | COc1ccccc1NC1=C(N2CCCCC2)C(=O)c2ccccc2C1=O | 87.9%
20 | CCCCNC(=O)Oc1ccc(/C(=C(\C)c2ccc(OC)cc2)c2ccc(OCCN3CCCCC3)cc2)cc1 | 34.6%

Row | Compound | growth
21 | COc1ccc(-n2nnc3c(sc4ccccc43)c2=O)cc1 | -18.2% (active)
22 | Cc1ccccc1C1=N[C@@H](Cc2ccccc2)C(=O)c2c(nc3ccccn23)N1 | 103%
23 | CNC(=O)c1cc(Oc2ccc(NC(=O)Nc3ccc(Cl)c(OC(C)C)c3)c(F)c2)ccn1 | 61.1%
24 | Cc1ccc(C2C=C(c3ccc(Cl)cc3)N=C3SC=CN32)c(Br)c1 (stereo not given) | 84.4%
25 | O=C(Nc1ccc(OS(=O)(=O)Cc2ccccc2)cc1)C12CC3CC(CC(C3)C1)C2 | 68.8%
26 | CCc1ccc(-c2nnc(COc3ccc(-c4nc5cc(Cl)c(Cl)cc5[nH]4)cc3OC)o2)cc1 | 24.5%
27 | O=C(COc1ccc(-c2nc3ccccc3[nH]2)cc1)N=Nc1c(O)[nH]c2ccccc12 | 97.8%
28 | COc1cc(C2C=C(c3ccc(Cl)c(Cl)c3)N=C3SC(C)=CN32)cc(OC)c1OC (stereo not given) | 77.5%
29 | COc1ccc(-c2nc(-c3ccccc3)c(-c3ccccc3)[nH]2)cc1OC1CCCC1 | 61.4%
30 | CC(=O)c1ccc(NCn2nc(-c3ccc(Cl)cc3)oc2=S)cc1 | 106%
31 | COc1ccc(-c2oncc2-c2cc(OC)c3c(c2)OCO3)cc1 | 11.5%
32 | COc1cc(OC)cc(-c2n/c(=C\c3c(O)[nH]c4ccc(OC)cc34)cc3c2=Nc2ccccc2-3)c1 | 12.8%
33 | COCCNCC(O)Cn1c2ccc(Cl)cc2c2cc(Cl)ccc21 (stereo not given) | 5.55% (active)
34 | O=[N+]([O-])c1ccc(-c2nc(Cl)c3c(n2)CCCC3)o1 | 34%
35 | Cc1nc2scc(-c3ccc(Cl)cc3)n2c(=O)c1CCN1CCOCC1 | 107%
36 | COc1ccc(-c2[nH]ncc2/C=C/c2cc(C(F)(F)F)[nH]c(=O)n2)cc1 | 110%
37 | CC(CNC(Cc1ccccc1)c1ccccc1)NC(Cc1ccccc1)c1ccccc1 (stereo not given) | 8.03% (active)
38 | CCOC(=O)Cn1nnc(-c2ccc(OCc3ccccc3F)cc2)n1 | 102%
39 | S=C(Cc1ccc(-c2ccccc2)cc1)N1CCOCC1 | 103%
40 | COc1cc(OC)cc(N2CCN(C(=O)Nc3nc4cc(F)ccc4nc3OC)CC2)c1 | 5% (active)
